Sampled rows, rich in hits. Any-hit rate of the full collection: about 2%.
Insulin prom up = insulin promoter activators in MIN6 cells, imaging, high-content screening, mouse beta cells; MIN6 insulin promoter-GFP reporter; stronger effect = higher value; z-score at 5 µM; 190,000 tested, 0.3% active; AID 1625, 2009;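 active means z-score above 3 at 5 µM with at least 500 cells counted in the well; inconclusive means wells under 500 cells, flagged as cytotoxic or low count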
Insulin prom inh = inhibitors of insulin promoter-driven GFP, primary screen, imaging, TRM-6 cells (human fetal islet line), eGFP reporter, cell count | reporter expression induced with tamoxifen | inhibition, % at 2 µM | 130,000 tested, 0.9% active | AID 1273, 2008;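 active means inhibition above the mean plus 3 SD, with well images judged a real hit on visual review, cut at about 60% in these data, passing the limit was not always enough; inconclusive means inhibition over the cutoff but images rejected on review; inactive means inhibition not above the cutoff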
Autophagy mod = autophagy modulators in MEF cells, primary screen, imaging, high-content, MEF GFP-LC3. AID 463193, 2010. MEF GFP-LC3 puncta imaging; test concentration mostly 10 µM. 190,000 tested, 0.98% active. calls only at 10 µM (by protocol);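 active means percentage of spot-positive cells more than 3 SD above its plate mean, without a fluorescence outlier flag or 80% toxicity; inconclusive means no clear call, values can overlap the other calls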;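 further: spot-positive cell cutoff set from DMSO-treated cells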
PERK inh = block of dimerizer-induced PERK translation repression, primary screen, PERK inhibitor project, CHO PERK-DD cells, SEAP luminescence, HTS; AID 1416, 2008; inhibition, % at 5.6 µM; CHO PERK-DD fusion, SEAP luminescence translation reporter; 220,000 tested, 0.17% active;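 active means inhibition above the mean inhibition of all tested compounds plus 3 SD, set separately per screening campaign, cut at about 2.9% in these data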;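 further: PERK kinase domain activated by AP20187 dimerizer at 100 nM; 0% = DMSO with dimerizer and 100% = rapamycin at 8.4 µM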
eIF4E-4G inh = eIF4E–eIF4G protein interaction inhibitors, primary screen, biochemical, uHTS, TR-FRET, eIF4GI fragment. Eukaryotic translation initiation factor 4E (Mus musculus) + Eukaryotic translation …. 220,000 tested, 0.37% active. TR-FRET eIF4E-eIF4GI(517-606) binding, 2 h. inhibition, % at 21.7 µM;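 active means inhibition above about 30%, limit read from the data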;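 further: 0% = full FRET control wells and 100% = background wells lacking eIF4GI fragment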
* = called active by the depositor; [ ] = dose if it differs, or a comment.

What do the screens show for `Nc1nnnn1/N=C/c1ccccc1OCc1ccc(Cl)cc1Cl`?
Insulin prom up: 0.15; Insulin prom inh: -36; Autophagy mod: inactive; PERK inh: 1; eIF4E-4G inh: -25

Results for CCn1c(SCC(=O)Nc2ccccc2OC)nc(O)cc1=O ?
Insulin prom up: 0.56; PERK inh: 0; eIF4E-4G inh: 2

What do the screens show for `Cc1cc2c(NC(=O)Nc3ccc(F)cc3)cccc2nn1`?
Insulin prom up: 0.24; PERK inh: 3.4*; eIF4E-4G inh: 2

How did Cc1cccc(OCC(=O)N/N=C/c2ccccc2C(=O)O)c1 do in these assays?
Insulin prom up: 0.22; Insulin prom inh: 0; Autophagy mod: inactive; PERK inh: 0; eIF4E-4G inh: 1

What do the screens show for `CCN(CC)CCNc1nc2cc(OC)c(OC)cc2c2nc(-c3ccccc3)nn12`?
Insulin prom up: -0.55; Insulin prom inh: -12; Autophagy mod: inactive; PERK inh: -1; eIF4E-4G inh: -1

How did COc1ccc(-n2nnnc2-c2cccc(OC)c2)cc1 do in these assays?
Insulin prom up: 0.04; Insulin prom inh: -50; Autophagy mod: active; PERK inh: 0; eIF4E-4G inh: 0

How did Cn1c(SCc2ccccc2)nnc1-c1cccs1 do in these assays?
Insulin prom up: 0.38; Insulin prom inh: 3; Autophagy mod: inactive; PERK inh: 1; eIF4E-4G inh: 2

Results for CSc1nc(-c2ccccc2)nn1C(=O)c1ccc(Cl)cc1 ?
Insulin prom inh: 4; Autophagy mod: inactive; PERK inh: 2; eIF4E-4G inh: 1

How did Cc1cc(N)n2ncc(-c3cccc(Br)c3)c2n1 do in these assays?
Insulin prom up: -0.69; Insulin prom inh: 93*; Autophagy mod: inactive; PERK inh: 1; eIF4E-4G inh: 10

What do the screens show for `N/C(Cc1ccc([N+](=O)[O-])cc1)=N\OC(=O)c1ccc(Br)o1`?
Insulin prom up: -0.25; Insulin prom inh: 71*; Autophagy mod: inactive; PERK inh: 1; eIF4E-4G inh: -1

What do the screens show for `Cc1ccc(C2C(C#N)=C(N)OC3=C2C(=O)CCC3)s1` (centres undefined)?
Insulin prom up: 0.05; Autophagy mod: inactive; PERK inh: 1; eIF4E-4G inh: 1

How did CC(=O)Nc1nc(SCC(=O)NCc2ccc(F)cc2)[nH]c(=O)c1NC(=O)c1cccs1 do in these assays?
Insulin prom up: -0.19; Autophagy mod: active; PERK inh: 2; eIF4E-4G inh: -3

How did COC(=O)CN1C(=S)N(Cc2ccccc2)C(=O)C1CC(=O)Nc1ccc(OC)cc1 (centres undefined) do in these assays?
Insulin prom inh: 80*; Autophagy mod: inactive; PERK inh: -1; eIF4E-4G inh: -8

How did Cc1cc2[nH]c(=O)c3ccccc3n2n1 do in these assays?
Insulin prom up: -0.61; Insulin prom inh: 83*; Autophagy mod: inactive; PERK inh: 2; eIF4E-4G inh: 6

Results for COc1ccc(C(=O)Nc2nnc(-c3cccs3)s2)cc1 ?
Insulin prom up: 0.41; Insulin prom inh: 3; Autophagy mod: active; PERK inh: 1; eIF4E-4G inh: -21

How did CC(=O)C1=C(C)NC(SCC(=O)c2ccc(Cl)cc2)=C(C#N)C1c1ccco1 (centres undefined) do in these assays?
Insulin prom up: 1.1; Insulin prom inh: -71; Autophagy mod: active; PERK inh: -1; eIF4E-4G inh: 1

Results for O=C(NC(=S)N1CCN(c2nc(-c3ccccc3)cs2)CC1)c1cncc(Br)c1 ?
Insulin prom up: -0.4; Insulin prom inh: 29; Autophagy mod: inactive; PERK inh: 0; eIF4E-4G inh: -13

How did O=C(COC(=O)C12CC3CC(CC(C3)C1)C2)Nc1nccs1 do in these assays?
Insulin prom up: 0.25; Autophagy mod: inactive; PERK inh: 1; eIF4E-4G inh: 4

What do the screens show for `O=C(N/N=C/c1c(Nc2cccc(C(F)(F)F)c2)nc2ccccn2c1=O)c1ccccc1[N+](=O)[O-]`?
Insulin prom up: -0.6; Insulin prom inh: 19; Autophagy mod: inactive; PERK inh: 1; eIF4E-4G inh: 0

How did C=CCN(c1ccccc1)S(=O)(=O)c1cccc(C(=O)O)c1 do in these assays?
Insulin prom inh: -10; Autophagy mod: inactive; PERK inh: 3.4*; eIF4E-4G inh: 0

Results for CCc1ccc(-n2c(SCC(=O)N3Cc4ccccc4CC3C(=O)O)nnc2-c2ccncc2)cc1 (centres undefined) ?
Insulin prom up: 0.27; PERK inh: 3.4*; eIF4E-4G inh: 0

Results for CCN(CC)CCNC(=O)CCCCn1c(=S)[nH]c2c([nH]c3ccc(OC)cc32)c1=O ?
Insulin prom up: -0.69; Autophagy mod: inactive; PERK inh: 1; eIF4E-4G inh: 47*

How did Cc1cc(=O)n2c(n1)SCOC2 do in these assays?
Insulin prom up: 0.09; PERK inh: -1; eIF4E-4G inh: 1

How did O=C(Nc1ccc(O)c(C(=O)O)c1)c1ccc2c(c1)C(=O)N(CC1CCCO1)C2=O (centres undefined) do in these assays?
Insulin prom up: 0.56; Autophagy mod: inactive; PERK inh: 1; eIF4E-4G inh: -2

How did Cn1c(=O)c2c(SCc3ccccc3)nc(-c3ccco3)nc2n(C)c1=O do in these assays?
Insulin prom up: 0.19; Insulin prom inh: -10; Autophagy mod: inactive; PERK inh: 4.2*; eIF4E-4G inh: 2

What do the screens show for `COC(=O)Cc1ccc2sc(-c3ccccc3)nc2c1`?
Insulin prom up: 0.17; Insulin prom inh: 7; Autophagy mod: inactive; PERK inh: 0; eIF4E-4G inh: 11

What do the screens show for `c1ccc(-c2csc(NC3=NCCCCC3)n2)cc1`?
Insulin prom up: 0.48; Autophagy mod: inactive; PERK inh: 1; eIF4E-4G inh: 3

What do the screens show for `CCCCNC(=O)C1CC(=O)N(C2CCCCC2)C1` (centres undefined)?
Insulin prom up: 3*; Insulin prom inh: -3; Autophagy mod: inactive; PERK inh: 1; eIF4E-4G inh: 2

How did COc1ccccc1-c1nnc(NC(=O)c2ccc3c(c2)OCO3)s1 do in these assays?
Insulin prom up: 0.14; Insulin prom inh: 5; Autophagy mod: active; PERK inh: 2; eIF4E-4G inh: 9

Results for Cc1cc([N+](=O)[O-])ccc1NC(=O)C[n+]1ccc(N(C)C)cc1 ?
Insulin prom up: -0.31; Insulin prom inh: 15; Autophagy mod: inactive; PERK inh: 1; eIF4E-4G inh: 5

How did S=c1[nH]nc(NCCCN2CCOCC2)s1 do in these assays?
Insulin prom up: -1.1; PERK inh: 1; eIF4E-4G inh: 42*

What do the screens show for `CCN(CC)CCNc1ncnc2c1[nH]c1ccc(OC)cc12`?
Autophagy mod: inactive; PERK inh: 0; eIF4E-4G inh: 7
